Data from PubChem BioAssay AID720647 (Broad Institute, 2013).
In all, about 380,000 compounds went through this assay and about 1,300 (0.34%) were called active. Shown is part of a subset that was picked to be rich in actives. A number with no mark means an inactive call.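 The calls were made as follows: active = drop in luminescence signal, shown as inhibition above about 50% in the replicate tests (limit read from the data, passing the limit was not always enough); inconclusive = probably only some replicates passing the limit; inactive = the rest.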

test system: Drosophila bursicon receptor LGR2 (rickets); experiment: LGR2 cAMP reporter signal reduction – cell-based, HEK293, CRE-luciferase reporter, bursicon stimulation, primary screen (AID 720647); details: bursicon-stimulated, 4 h, at 9.99 µM, active compounds read high;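 also: agonist challenge used bursicon conditioned medium at about half maximal strength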

Row | SMILES | inhibition
1 | O=C(Cc1ccccn1)N1CCCCN2[C@H](C1)[C@H](c1ccc(-c3ccccc3F)cc1)[C@@H]2CO | 20.2%
2 | C[C@]12CC[C@H](O)C[C@H]1CC[C@@H]1C2CC[C@]2(C)[C@@H](C3=CC(=O)OC3)[C@@H](O)C[C@]12O (stereo not given in full) | 75.1% (active)
3 | O=S(=O)(c1ccccc1)N1CCC2CCNC2C1 (stereo not given) | 8.51%
4 | C/C=C/c1ccc(C2[C@@H]3CN(Cc4cncnc4)C[C@H]2N3)cc1 (stereo not given in full) | -8.19%
5 | COC1C(O)C(C)OC(OC2CCC3(C=O)C(CCC4C3CCC3(C)C(C5=CC(=O)OC5)CCC43O)C2)C1O (stereo not given) | 83.8% (active)
6 | COC(=O)[C@H]1[C@H](CO)[C@H]2Cn3c(cccc3=O)[C@H]2N1CC1CC1 | 26.9%
7 | O=C(Cc1ccncc1)N1CCCCN2[C@@H](CO)[C@H](c3ccc(C#CC4(O)CCCC4)cc3)[C@@H]2C1 | -0.939%
8 | Cc1cc(N2CCNC[C@@H]2C)ccc1N1CC[C@H](O)C1 | -14.4%
9 | C[C@]12CCC3C(CC[C@H]4C[C@@H](O)CC[C@]34C)C1CC[C@@H]2O (stereo not given in full) | 4.33%
10 | O=C(Cc1ccccn1)N1CCCCN2[C@@H](CO)[C@@H](c3ccc(C#Cc4ccccc4)cc3)[C@@H]2C1 | -13.4%
11 | O=C(Cc1ccccc1)N1CCCCN2[C@H](CO)[C@H](c3ccc(C#Cc4ccccc4)cc3)[C@H]2C1 | 0.501%
12 | COC(=O)[C@@H]1[C@@H](CO)[C@@H]2Cn3c(ccc(-c4cccc(C(=O)N(C)C)c4)c3=O)[C@H]1N2C(=O)NC(C)C | 31.6%
13 | Clc1ccc([C@@H]2CC3CCC2N3)cn1 (stereo not given in full) | 7.28%
14 | CN1CCN(c2cc(N3CCNCC3)ccc2[N+](=O)[O-])CC1 | 1.9%
15 | C[C@]12CCC3C(CC[C@H]4C[C@@H](O)CC[C@]34C)C1C[C@@H](O)[C@H]2O (stereo not given in full) | 21.8%
16 | COc1cccc(-c2ccc([C@H]3[C@H]4CN(C(=O)Cc5ccncc5)CCCCN4[C@H]3CO)cc2)c1 | -6.52%
17 | COc1ccc2c(c1)[C@@]13CCCCC1[C@@H](C2)NCC3 (stereo not given in full) | 15.4%
18 | COc1cccc(-c2nc3ccc(N4CCN(C)CC4)cc3[nH]2)c1 | 88.7% (active)
19 | CCOc1ccc(-c2cc(C)[n+](CCN(CC)CC)c(-c3ccc(OCC)cc3)c2)cc1 | 60.4% (active)
20 | COc1ccc(C#Cc2ccc([C@H]3[C@H](CO)N4CCCCN(C(=O)Cc5ccccc5)C[C@@H]34)cc2)cc1 | 10.8%
21 | COC(=O)[C@@H]1[C@@H](CO)[C@@H]2Cn3c(ccc(-c4ccc(F)cc4)c3=O)[C@H]1N2C(C)=O | -7.85%
22 | CCC(C)(O)C(=O)OC1C(=O)OC2CC3C(C)=CC(=O)C(O)C3(C)C3C4(O)OCC23C1C(C)C4O (stereo not given) | 101% (active)
23 | CCN(CC)C(=O)[C@@H]1C=C2c3cccc4[nH]c(Br)c(c34)C[C@H]2N(C)C1 | 9.95%
24 | CCC(C)NC1(c2ccccc2)CCCCC1 (stereo not given) | -0.048%
25 | CS(=O)(=O)N1CCC2CCNC2C1 (stereo not given) | -1.04%
